Compounds with a hit are over-represented: about 8.1% of the library has one in this group of screens.
KB-3-1 cytotox: qHTS assay for MDR1-selective chemotherapeutics: Primary screen using the parental adenocarcinoma cell KB-3-1. Potency, µM (doses to about 46.1 µM), most hits filed as cytotoxic. 400,000 compounds, 1.4% hits. KB-3-1 viability, CellTiter-Glo ATP luminescence, 72 h. AID 1347075, 2019; also: % is scaled to controls: 0 for no effect and ±100 for the full control effect; nearly all actives have a fitted effect of over 60% in size
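KB-3-1 parental drug-naive adenocarcinoma cells in DMEM/10% FBS, incubated 72 h at 37 C with pin-transferred compounds across a concentration series. Viability by CellTiter-Glo luminescence; concentration-response curves fitted after normalization.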
SW480 rerep: A quantitative high throughput screen for small molecules that induce DNA re-replication in SW480 colon adenocarcinoma cells; SW480 DNA re-replication, Hoechst DNA content imaging, 48 h; 340,000 compounds, 1.8% hits; Potency, µM (doses to about 46.1 µM), without a hit: top-dose re-replication activation, hits mostly activators; also: % of control where 0% means no effect; nearly all actives have a fitted effect of over 55% in size
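250 cells/well; 23 nL cpd via pin tool; 48 hr, 37 C, 5% CO2; Hoechst 40 min; imager read of total nuclear intensity, ex 405/em 500-530 nm.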
ELG1 DNA repair: qHTS screen for small molecules that inhibit ELG1-dependent DNA repair in human embryonic kidney (HEK293T) cells expressing luciferase-tagged ELG1 | HEK293T ELG1-luciferase reporter, luminescence, 16 h; DNA damage induced by 5-fluorouridine | Potency, µM (highest dose often 46.1 µM), for inactives: at the top dose activity change, negative = inhibition, usual class: inhibitors | 330,000 compounds, 2.3% hits | AID 504467, 2011; also: % is scaled to controls: 0 for no effect and ±100 for the full control effect; nearly all actives have a fitted effect of over 55% in size
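DMSO vehicle served as the neutral condition. Each well held 2,000 cells given 5-fluorouridine plus compound; after 16 hr at 37 °C/5% CO2, ONE-Glo was added and luciferase measured 30 min later.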
KB-V1 MDR tox: qHTS assay for MDR1-selective chemotherapeutics: Primary screen using the drug-selected MDR subline cells KB-V1. KB-V1 MDR cells viability, CellTiter-Glo, 72 h. Potency, µM (titrated, usually from 46.1 µM), actives largely listed as cytotoxic. 400,000 compounds, 3.4% hits. AID 1347076, 2019; also: % is scaled to controls: 0 for no effect and ±100 for the full control effect; nearly all actives have a fitted effect of over 60% in size
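Readout: CellTiter-Glo luminescence, 10 min after addition. Cells: KB-V1 MDR subline, 72 h at 37 degrees C with compound. Analysis: corrected, normalized data fitted to concentration-effect curves.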
MCF10A rerep: A quantitative high throughput screen for small molecules that induce DNA re-replication in MCF 10a normal breast cells; MCF 10A DNA re-replication, Hoechst nuclear intensity, 48 h; Potency, µM (highest dose often 46.1 µM), for inactives: top-dose activity, positive = re-replication, most hits filed as activators; 350,000 compounds, 2.9% hits; AID 624296, 2012; also: % of control where 0% means no effect; nearly all actives have a fitted effect of over 50% in size
Numbers without * were called inactive; i = inactive; ? = inconclusive; nt = no result shown. Calls follow the shape of the dose curve; as a rule, active = well fitted curve in the direction sought with a large enough effect; inconclusive = small, poorly fitted or top-dose-only effect, or another doubt; inactive = no such curve, though single readings can be large; an effect the other way counts as inactive or inconclusive. Potency is read from the fitted curve at half-maximal effect.

SMILES | KB-3-1 cytotox | SW480 rerep | ELG1 DNA repair | KB-V1 MDR tox | MCF10A rerep
COc1ccc(CC(=O)NC2CC(=O)N(c3ccc4c(c3)OCCO4)C2)cc1 (stereo unspecified) | i | nt | nt | i | nt
COc1cc(SC)ccc1C(=O)Nc1ccc(C)cc1C | i | 1% | ? | 9.2µM* | ?
CCOC(=O)CN1C(c2ccc(O)cc2)Nc2ccc(Br)cc2C1c1ccccc1 (stereo unspecified) | ? | ? | ? | ? | 18µM*
CCOC(=O)CN1C(=O)C2(OCCCO2)c2cc(Br)ccc21 | i | -92% | 12% | i | 3%
COc1ccc(-c2cc(-c3nnc(COC(=O)C4CC4C)o3)c3ccccc3n2)cc1OC (stereo unspecified) | i | 16µM* | 9.2µM* | ? | ?
COc1ccc(C(=O)Nc2ccc(Cl)cc2C(=O)NCc2ccco2)cc1OC | i | -2% | 16µM* | ? | ?
COC(=O)c1c(-c2ccc3ccccc3c2)csc1NC(=O)Cc1ccc(OC)c(OC)c1 | ? | ? | ? | 15µM* | ?
COc1cccc(-c2c(-c3cc(OC)cc(OC)c3)n(C)c3ccc(-c4cnc(OC)nc4)cc23)c1 | 13µM* | 2% | ? | ? | ?
COC(=O)[C@@]12C[C@@H](CC(=O)NCc3cccc(C(F)(F)F)c3)C(=O)N(Cc3cccc4ccccc34)C1=CCC(C)(C)C2 | i | nt | nt | ? | nt
CC(=O)C(Cc1ccccc1)NC(=O)CN(C)Cc1ccccc1Cl (stereo unspecified) | i | -12% | 17% | i | 1%
O=C(Nc1nccs1)[C@@H]1CC=C[C@@H]2CCN(C3CCCCC3)C(=O)[C@@H]21 | i | nt | nt | i | nt
COc1cc(C(=O)Nc2nc(-c3ccc(Cl)cc3)c(C)s2)ccc1OCC(=O)Nc1ccc(F)cc1 | 13µM* | nt | ? | ? | ?
Cc1ccc(NC(=O)CSc2ncc(-c3ccccc3)n2C(=O)c2ccccc2)cc1 | i | 2% | ? | i | 10%
COc1cccc(C(=O)Oc2ccccc2/C=C\C(=O)c2cc3ccccc3o2)c1 | ? | ? | ? | i | 0.58µM*
CC1CCCN(S(=O)(=O)c2ccc3c(c2)c(=O)nc2ccc(Cl)cn23)C1 (stereo unspecified) | i | ? | -4% | i | 4.6µM*
Nc1c(C(O)(C(F)(F)F)C(F)(F)F)cc(C(O)(C(F)(F)F)C(F)(F)F)c2ccccc12 | i | 28% | ? | i | 18µM*
O=C(CSc1nc2ccccc2c(=O)n1CCC(=O)N1CCCCC1)NCc1ccccc1 | i | -2% | 15µM* | 2.1µM* | 18%
Cc1cccc(NC(=O)c2c(C)cc(C)nc2SCC(=O)c2ccccc2)c1 | i | nt | nt | ? | nt
C[C@H]1CN([C@@H](C)CO)C(=O)CCCn2nncc2CO[C@H]1CN(C)C(=O)Nc1cccc2ccccc12 | i | nt | nt | i | nt
COC(=O)c1sccc1S(=O)(=O)N(CC(=O)Nc1cc(C)ccc1C)c1ccc(C)c(C)c1 | i | nt | nt | ? | nt
Cc1cccc(C)c1NC(=O)/C(C#N)=C/c1ccsc1 | i | 1.5µM* | 11% | i | ?
C[C@@H]1CN([C@H](C)CO)C(=O)CCCn2nncc2CO[C@@H]1CN(C)S(=O)(=O)c1ccc(C#N)cc1 | i | nt | nt | i | nt
COc1cccc(C=Nc2cc(C(C)C)c(O)cc2C)c1O | i | ? | nt | ? | ?
COc1cc(OC)c(C(=O)OCC(=O)NC2CCCC2)cc1OC | i | -5% | 2% | i | 0%
COc1ccc(CN(C)C(=O)COC(=O)c2c(C)nn(-c3ccc(F)cc3)c2Cl)cc1 | i | -3% | 13µM* | i | 14%
SMILES | KB-3-1 cytotox | SW480 rerep | ELG1 DNA repair | KB-V1 MDR tox | MCF10A rerep
CCCc1cc(-c2nc(N)ncc2-c2ccc3c(c2)OCCCO3)c(O)cc1OC | i | ? | ? | 2.9µM* | ?
C=CC[n+]1c(-c2ccc(Cl)cc2Cl)csc1Nc1c(C)n(C)n(-c2ccccc2)c1=O | ? | ? | ? | i | ?
COc1cccc(NC(=O)CN(C)C(C)C(=O)N2CCCCC2)c1 (stereo unspecified) | i | 18% | 15% | i | 1%
Cc1ccc(NC(=O)CSc2n[nH]c(-c3ccccn3)n2)cc1 | ? | 5.2µM* | ? | i | ?
CC1(C)Cc2c(c(N3CCOCC3)nc3snc(N)c23)CO1 | 20µM* | -6% | 8% | i | 10µM*
O=C(N/C(C(=O)N1CCOCC1)=C(\Sc1ncccn1)c1ccccc1)c1ccccc1 | i | -5% | 23µM* | i | 1%
Cc1cc(C)cc(NC(=O)C2CCN(S(=O)(=O)c3ccc4c(c3)NC(=O)C(C)S4)CC2)c1 (stereo unspecified) | i | -27% | ? | i | 18%
COC(=O)c1c(C)c2c(C)cc3ccccn3c-2c1C(=O)OC | i | 2% | -12% | i | -1%
CCc1ccccc1NC(=O)C(=O)NCCc1sc(-c2cccc(C)c2)nc1C | i | nt | nt | ? | nt
Cn1c(SCc2nc3ccccc3[nH]2)nnc1-c1cccs1 | i | -5% | 4% | 21µM* | 7%
N#Cc1cccc(OC2=NS(=O)(=O)c3ccccc32)c1 | i | nt | nt | ? | nt
COc1ccc(C(=O)NNC2=Nc3cccc4cccc2c34)cc1 | i | 7% | -9% | ? | ?
C[C@@H]1CN([C@H](C)CO)C(=O)c2cccc(NC(=O)Nc3ccc(F)cc3)c2O[C@H]1CN(C)C(=O)Nc1ccc(C(F)(F)F)cc1 | ? | 4% | 6.5µM* | ? | -26%
Cc1ccc(S(=O)(=O)N(CC(=O)N=Nc2c(O)[nH]c3ccccc23)c2cccc(C)c2)cc1 | 21µM* | ? | 21µM* | 21µM* | ?
CC(C)(C)c1ccc(S(=O)(=O)NCC(=O)N2CCCC2)cc1 | i | 5.8µM* | -6% | i | -3%
CCOC(=O)c1c(-c2ccccc2)csc1NC(=O)/C(C#N)=C/c1ccc(OC)c(OC)c1 | i | 2% | 3% | i | ?
Cc1cc(C)n2nc(SCc3nnc(SCCCCl)o3)nc2n1 | i | -1% | 21% | ? | ?
CCCCNC(=O)CSc1nc2nc(C)c(Cc3ccccc3C)c(C)n2n1 | i | nt | nt | i | nt
CCCCC1=NN(C(=O)c2cocc2C)C(O)(C(F)(F)F)C1 (stereo unspecified) | i | 7.3µM* | -12% | i | ?
O=C(c1cccc(COCC(F)(F)C(F)F)c1)N1CCN(c2ccccc2)CC1 | i | 0% | nt | 15µM* | 1%
CN1C(=O)C2(Oc3ccccc3C3CC(c4ccccc4)=NN32)c2ccccc21 (stereo unspecified) | i | ? | ? | 18µM* | 20%
CCCOc1ccc(C2C(C(=O)c3cc4ccccc4o3)=C(O)C(=O)N2c2cc(C)on2)cc1 (stereo unspecified) | ? | ? | 10% | i | 19%
Cc1nonc1OCC(C)(COc1nonc1C)NC(=O)c1ccccc1 | i | 0% | 2% | 18µM* | 7%
